Screening data from PubChem.
This is a sample that favours compounds with a hit; in the whole collection about 10% have one here.
MCF10A rereplic – A quantitative high throughput screen for small molecules that induce DNA re-replication in MCF 10a normal breast cells; MCF 10A DNA re-replication, Hoechst nuclear intensity, 48 h; Potency, µM (highest dose often 46.1 µM), most hits filed as activators; actives 2.9% (n = 350,000); AID 624296, 2012; note: nearly all actives have a fitted effect of over 50% in size
ELG1 repair inh – qHTS screen for small molecules that inhibit ELG1-dependent DNA repair in human embryonic kidney (HEK293T) cells expressing luciferase-tagged ELG1. HEK293T ELG1-luciferase reporter, luminescence, 16 h; DNA damage induced by 5-fluorouridine. Potency, µM (doses to about 46.1 µM), hits mostly inhibitors. actives 2.3% (n = 330,000). AID 504467, 2011; note: nearly all actives have a fitted effect of over 55% in size
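HEK293T cells expressing luciferase-tagged ELG1 (2,000/well) received 5-Fluorouridine plus compound or DMSO for 16 hr at 37 °C. Luciferase was read by ONE-Glo luminescence after 30 min at room temperature.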
SW480 rereplic – A quantitative high throughput screen for small molecules that induce DNA re-replication in SW480 colon adenocarcinoma cells. SW480 DNA re-replication, Hoechst DNA content imaging, 48 h. AID 624297, 2012. Potency, µM (top dose mostly 46.1 µM), hits mostly activators. actives 1.8% (n = 340,000); note: nearly all actives have a fitted effect of over 55% in size
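Image-based read-out: total Hoechst fluorescence of nuclei (405 nm excitation, 500-530 nm emission), with hits raising the fraction of high-intensity nuclei. SW480 colon cells incubated 48 hr with compounds at 37 C.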
RORg inh – qHTS for inhibitors of ROR gamma transcriptional activity; Nuclear receptor ROR-gamma (Mus musculus), P51450; Drosophila S2 Gal4-RORgamma UAS-luciferase reporter, 20 h; actives 5.4% (n = 310,000); Potency, µM (series often up to 53.6 µM), usual class: inhibitors; note: nearly all actives have a fitted effect of over 60% in size
Target sequence (P51450 whole entry, looked up, the tested form may be a part): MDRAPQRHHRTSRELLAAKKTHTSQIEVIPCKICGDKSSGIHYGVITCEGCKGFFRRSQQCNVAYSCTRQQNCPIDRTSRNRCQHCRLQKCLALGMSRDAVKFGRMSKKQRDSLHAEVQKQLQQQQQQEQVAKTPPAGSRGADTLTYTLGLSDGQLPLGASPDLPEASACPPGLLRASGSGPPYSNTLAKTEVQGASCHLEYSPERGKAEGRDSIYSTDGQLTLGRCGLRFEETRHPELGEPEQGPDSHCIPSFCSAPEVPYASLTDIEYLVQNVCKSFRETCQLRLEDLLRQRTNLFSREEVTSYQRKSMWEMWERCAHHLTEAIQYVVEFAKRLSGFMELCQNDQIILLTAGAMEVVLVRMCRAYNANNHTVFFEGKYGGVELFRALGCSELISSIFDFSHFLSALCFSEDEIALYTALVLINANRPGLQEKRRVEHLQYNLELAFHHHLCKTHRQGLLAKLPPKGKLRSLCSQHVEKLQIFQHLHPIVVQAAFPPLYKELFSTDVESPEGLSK
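Stably transfected Drosophila Schneider cells are the test system, with ROR gamma fused to Gal4 and luciferase under UAS control; luminescence is read after 20 hr of 700 uM copper sulfate induction at ambient temperature.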
VP16 counter – VP16 counterscreen qHTS for inhibitors of ROR gamma transcriptional activity. Drosophila S2 Gal4-VP16 UAS-luciferase, luminescence, 20 h. Potency, µM (top dose mostly 53.6 µM), most hits filed as inhibitors. actives 3.5% (n = 310,000). AID 2546, 2010;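 note: Gal4-VP16 expression switched on by copper sulfate through the metallothionein promoter; nearly all actives have a fitted effect of over 50% in size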
A number is an active result; – = inactive; ? = inconclusive; · = not tested or not shown; [ ] = remark or other dose. Calls come from the whole dose curve; as a rule, active = well fitted curve in the direction sought with a large enough effect; inconclusive = small, poorly fitted or top-dose-only effect, or another doubt; inactive = no such curve, though single readings can be large; an effect the other way counts as inactive or inconclusive.

SMILES	MCF10A rereplic	ELG1 repair inh	SW480 rereplic	RORg inh	VP16 counter
CC(=O)N/N=C(/C)c1ccc(NC(=O)c2csc(C)c2C)cc1	–	?	–	–	–
COc1ccc(-c2csc(NC(=O)C3=COCCO3)n2)c(OC)c1	–	?	–	·	·
CC(/C=C/c1ccccc1)=N\Nc1nc(C)cc(C)n1	–	?	?	0.447µM	5.01µM
COC(=O)N/N=C/c1cc(N=Nc2ccccc2)ccc1O	–	–	–	1.12µM	?
CCOc1ccc(C(=O)NC(=S)Nc2cc(C)ccn2)cc1[N+](=O)[O-]	–	–	–	–	–
COc1cc2c(c(OC)c1OC)-c1ccc(SC)c(=O)cc1C(NC(=O)c1ccccc1)CC2 (centres undefined)	?	·	0.0146µM	·	·
CC(C)NC[C@@H](O)COc1ccccc1-n1cccc1	·	·	·	–	–
CCOc1ccc(NC(=S)N(C)C)cc1	–	–	–	–	–
CC1(C)Cc2nc3sc4c(=O)n(CC(=O)NCc5ccccc5)cnc4c3cc2CO1	6.5µM	–	?	–	–
CNC(=S)/N=C(\Nc1ccc(C)cc1)c1ccccc1	–	?	–	2.5µM	16µM
CCCOc1ccc(CNC(=O)C2CCN(C(=O)N3CCOc4ccccc43)CC2)cc1	–	?	–	–	–
CCNc1c(C(=O)O)ccc2c1C(=O)c1ccccc1C2=O	–	–	–	?	13µM
S=C1NC2=C(C(c3ccc(Br)cc3)N1)N1CCC2CC1 (centres undefined)	–	–	?	8.9µM	–
COc1ccc(C2=CC(c3ccc(F)cc3)n3nnnc3N2)cc1 (centres undefined)	23µM	–	15µM	–	–
CCOC(=O)CSc1nnc2c3ccccc3n(CC)c2n1	?	–	–	–	–
CCc1ccccc1NC(=O)c1cc(S(=O)(=O)N2CCc3ccccc32)cn1C	–	–	–	–	–
COCCCn1c(C(=O)NCCN2CCOCC2)cc2c(=O)n3cccc(C)c3nc21	?	–	?	–	–
COc1ccc(CN2CCC(=O)N([C@H](CO)Cc3ccccc3)CC2)cc1OC	–	–	–	?	–
CCCC/C=C/[C@H](C)[C@@](C)(COC(=O)c1ccc(Br)cc1)Cc1ccccc1	·	·	·	–	–
COc1ccc(/C=N/NC(=O)c2cccnc2)cc1CN1CCN(c2ccc(F)cc2)CC1	–	?	–	–	–
COC(=O)c1nccc2c1[nH]c1ccccc12	?	–	–	·	·
CCOc1ccc(S(=O)(=O)N2CCC(C(=O)NCCN3CCOCC3)CC2)cc1C	–	–	–	–	–
O=C(N/N=C/c1ccccc1)c1n[nH]c2c1CCCC2	?	?	?	?	–
Cc1cc2nc(CCN(Cc3cccnc3)C(=S)Nc3ccc(F)cc3)[nH]c2cc1C	–	?	?	–	–
C/C(CC(=O)N1CCN(C=O)CC1)=N\NC(=O)c1ccc(Cl)cc1	?	–	–	?	11µM
SMILES	MCF10A rereplic	ELG1 repair inh	SW480 rereplic	RORg inh	VP16 counter
COc1cccc(NC(=S)Nc2ccc(F)cc2)c1	–	–	–	16µM	?
COc1ccc(CCNC(=O)c2cc3c(=O)n4ccccc4nc3n(CCCN3CCOCC3)c2=N)cc1	?	–	8.2µM	–	–
COc1cccc(-c2ncc3ccccc3c2CO)c1	–	?	–	·	·
Cc1cccc2nc(CSc3nc4cc([N+](=O)[O-])ccc4s3)cn12	–	–	–	20µM	?
Cc1nn(-c2cccc(C(F)(F)F)c2)c(=O)c2ccccc12	–	–	–	–	–
CC(C)COC(=O)c1cccc2c1-c1ccccc1/C2=N\O	18µM	?	–	?	11µM
O=C(CNc1cccc2ccccc12)N/N=C/c1ccc([N+](=O)[O-])o1	?	?	?	11µM	?
O=[N+]([O-])c1ccc(/C=N/Nc2nc(N3CCCCC3)nc(N3CCCCC3)n2)cc1	–	–	–	–	–
O=[N+]([O-])c1ccc(O)c(/C=N/Nc2ncnc3c2cnn3-c2ccccc2)c1	–	?	2.3µM	?	?
COc1ccc(CCNC(=O)c2ccccc2NC(=O)c2ccco2)cc1OC	–	18µM	–	–	–
COc1ccc(-c2[nH]ncc2CN(C)Cc2nonc2C)c(OC)c1	–	–	?	–	–
CC(=O)Nc1ccc(NC(=O)COC(=O)c2cc([N+](=O)[O-])ccc2N2CCOCC2)cc1	–	–	–	–	–
O=C(Nc1cc(C(F)(F)F)ccc1-n1cncn1)c1ccc(Br)cc1	–	–	–	–	–
COC(=O)c1sc(NC(=S)NNC(=O)c2c(Br)c(C)nn2C)c(C(=O)OC)c1C	–	–	–	6.3µM	?
CC(=O)N1CCn2c3c(c4cc(C)ccc42)CCCC31 (centres undefined)	–	–	–	–	–
CCC(=O)Nc1ccccc1C(=O)OCC(=O)c1ccccc1	–	?	–	10µM	–
Cc1ccc(N2CCN(/N=C/c3ccncc3)CC2)cc1	–	18µM	–	–	14µM
CCN(CC)c1ccc2c(O)cc(=O)oc2c1	–	–	–	–	–
O=C(Nc1ccc(NC(=O)C2CC2)nc1)c1ccccn1	–	?	–	–	7.1µM
c1ccc2c(c1)ccc1cc3c(ccc4ccccc43)cc12	·	·	·	–	–
O=C(CN(Cc1ccc(Cl)cc1)C(=O)CNS(=O)(=O)c1ccccc1)NCC1CCCO1 (centres undefined)	–	–	–	–	–
CCOC(=O)C(C)/C(C)=N/NC(=O)c1cc2ccccc2cc1O (centres undefined)	?	–	?	11µM	13µM
COc1ccc(Cl)cc1NC(=O)COC(=O)c1ccc(Cl)nc1	–	–	–	·	·
CCOc1ccccc1Nc1nc(-c2sc(NC(=O)c3ccco3)nc2C)cs1	–	?	–	–	–
CCN(CC)S(=O)(=O)c1cccc(-c2n[nH]c(=S)n2/N=C/c2ccc(OC)cc2)c1	–	–	–	?	–
Cn1cc([N+](=O)[O-])c(C(=O)Nc2ccc(C3CCCCC3)cc2)n1	?	?	?	–	–
CN(C)C(=S)NC(=NCc1ccc([N+](=O)[O-])cc1)c1ccccc1	–	–	–	20µM	–
CC(=O)[C@]1(O)Cc2c(O)c3c(c(O)c2[C@@H](O[C@H]2C[C@H](N)[C@H](O)[C@H](C)O2)C1)C(=O)c1ccccc1C3=O	–	·	–	?	–
c1ccc(-c2nnc(N3CCN(c4ccccn4)CC3)c3ccccc23)cc1	?	13µM	–	–[0.365 µM]	·
